Consider 25 compounds from PubChem BioAssay (Tox21).

Several values for one entry are separate records, joined by “and”; a condition that tells them apart may be missing. Equal entries are not always repeated. Some structures have more than one record in an assay (separate samples or runs), and their calls can disagree. Activity calls are given as the source filed them. Unless noted, the call rests on the fitted dose curve; in most records, active means well fitted curve in the direction sought with a large enough effect in the repeat runs; inconclusive means weak or mixed curves; inactive means no such curve, though single readings can be large; an effect the other way counts as inactive or inconclusive.

Assay [1] is described as follows: qHTS assay to identify small molecule antagonists of the thyroid receptor (TR) signaling pathway - cell viability counter screen (AID 743064). Further: nearly all actives have a fitted effect of over 50% in size. The essentials: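 In-well cytotoxicity read by CellTiter-Fluor (30 min, 37 C) following 23.5 h exposure of GH3 cells bearing a TRE-luciferase sensor. Compounds were added alongside 1 nM (final) T3 to drive TR transactivation.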

Assay [2] can be described thus: qHTS assay to identify small molecule antagonists of the thyroid receptor (TR) signaling pathway (AID 743065). Further: nearly all actives have a fitted effect of over 55% in size. Further: potency means the concentration at half of the fitted maximal effect. On activity, negative = inhibition: series mostly up to about 70 µM. The essentials:
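GH3.TRE-Luc rat pituitary cells (two TREs driving luciferase) were dosed with compound, then stimulated with 1 nM T3 (final) for 23.5 h at 37 C. ONE-Glo luminescence was the read-out, with CellTiter-Fluor fluorescence as the cytotoxicity counter-screen.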

For assay [3], the system named is thyroid hormone receptor (rat, GH3 cells). In words: qHTS assay to identify small molecule agonists of the thyroid receptor (TR) signaling pathway (AID 743066; calls by dose curve; further: potency means the concentration at half of the fitted maximal effect).
The nature of assay [4]: qHTS assay to identify small molecule antagonists of the estrogen receptor alpha (ER-alpha) signaling pathway - cell viability counter screen (AID 743074; calls by dose curve;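 further: HEK293 cells carrying ER-alpha-UAS-bla reporter stimulated with 17beta-estradiol; nearly all actives have a fitted effect of over 45% in size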).
Assay [5] can be described thus: qHTS assay to identify small molecule antagonists of the estrogen receptor alpha (ER-alpha) signaling pathway using the BG1 cell line - cell viability counter screen (AID 743081).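 Further: compound given together with 17beta-estradiol as the ER stimulus; series mostly up to about 70 µM; nearly all actives have a fitted effect of over 45% in size.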
The next assay deals with Aromatase (Homo sapiens) (UniProt P11511). In words: qHTS assay to identify aromatase inhibitors (AID 743083). Further: series mostly up to about 70 µM; nearly all actives have a fitted effect of over 55% in size.
The target in assay [6] is Estrogen receptor (Homo sapiens) (UniProt P03372). In words: qHTS assay to identify small molecule agonists of the estrogen receptor alpha (ER-alpha) signaling pathway (AID 743075; calls by dose curve;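 further: HEK293 GripTite cells with ER-alpha and UAS-driven beta-lactamase reporter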).
For assay [7] the target is unchanged. In words: qHTS assay to identify small molecule agonists of the estrogen receptor alpha (ER-alpha) signaling pathway using the BG1 cell line (AID 743079). Further: nearly all actives have a fitted effect of over 20% in size. Further: potency means the concentration at half of the fitted maximal effect.
Assay [8] in a line: qHTS assay to identify small molecule antagonists of the estrogen receptor alpha (ER-alpha) signaling pathway using the BG1 cell line (AID 743080; calls by dose curve;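 further: BG1 cells stimulated with 17beta-estradiol alongside compound; series mostly up to about 70 µM; nearly all actives have a fitted effect of over 25% in size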). The essentials: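 Readout is ONE-Glo luminescence, taken 30 min at room temperature after reagent addition, preceded by a CellTiter-Fluor viability read; BG1-Luc-4E2 cells had received compound and 17beta-estradiol for 21.5 h at 37 C.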

For assay [9], the target named is Estrogen receptor (Homo sapiens) (UniProt P03372). In words: qHTS assay to identify small molecule antagonists of the estrogen receptor alpha (ER-alpha) signaling pathway (AID 743069; active means well fitted curve in the direction sought with a large enough effect in the signal ratio in the repeat runs, not every such curve was filed as active; inconclusive means weak or mixed curves, or effect the other way; inactive means no such curve, though single readings can be large or run the other way; the % refers to the signal ratio; further: potency means the concentration at half of the fitted maximal effect). The essentials:
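Beta-lactamase FRET fluorescence is read after 2 hr at room temperature with LiveBLAzer B/G substrate. Before that, ER-alpha-bla HEK293 cells sit 4 hr after plating, then receive compound plus 17beta-estradiol and incubate 18 hr at 37C.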
On the % scale 0 is the no-effect control and ±100 the full control effect.

Aromatase (Homo sapiens), sequence (P11511 whole entry, looked up): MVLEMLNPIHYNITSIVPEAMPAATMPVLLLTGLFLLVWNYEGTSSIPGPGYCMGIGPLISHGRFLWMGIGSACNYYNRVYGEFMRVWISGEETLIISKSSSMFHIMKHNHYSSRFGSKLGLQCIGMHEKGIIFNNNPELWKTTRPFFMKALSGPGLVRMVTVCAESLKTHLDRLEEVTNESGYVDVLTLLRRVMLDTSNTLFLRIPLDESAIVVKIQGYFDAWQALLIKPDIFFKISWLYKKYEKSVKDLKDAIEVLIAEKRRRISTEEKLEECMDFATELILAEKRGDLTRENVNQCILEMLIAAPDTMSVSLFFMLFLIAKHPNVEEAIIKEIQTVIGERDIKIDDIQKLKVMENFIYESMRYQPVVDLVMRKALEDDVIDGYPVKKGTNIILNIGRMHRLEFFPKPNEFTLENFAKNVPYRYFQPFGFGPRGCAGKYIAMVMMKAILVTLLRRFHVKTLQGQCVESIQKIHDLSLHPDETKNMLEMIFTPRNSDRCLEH
Estrogen receptor (Homo sapiens), sequence (P03372 whole entry, looked up): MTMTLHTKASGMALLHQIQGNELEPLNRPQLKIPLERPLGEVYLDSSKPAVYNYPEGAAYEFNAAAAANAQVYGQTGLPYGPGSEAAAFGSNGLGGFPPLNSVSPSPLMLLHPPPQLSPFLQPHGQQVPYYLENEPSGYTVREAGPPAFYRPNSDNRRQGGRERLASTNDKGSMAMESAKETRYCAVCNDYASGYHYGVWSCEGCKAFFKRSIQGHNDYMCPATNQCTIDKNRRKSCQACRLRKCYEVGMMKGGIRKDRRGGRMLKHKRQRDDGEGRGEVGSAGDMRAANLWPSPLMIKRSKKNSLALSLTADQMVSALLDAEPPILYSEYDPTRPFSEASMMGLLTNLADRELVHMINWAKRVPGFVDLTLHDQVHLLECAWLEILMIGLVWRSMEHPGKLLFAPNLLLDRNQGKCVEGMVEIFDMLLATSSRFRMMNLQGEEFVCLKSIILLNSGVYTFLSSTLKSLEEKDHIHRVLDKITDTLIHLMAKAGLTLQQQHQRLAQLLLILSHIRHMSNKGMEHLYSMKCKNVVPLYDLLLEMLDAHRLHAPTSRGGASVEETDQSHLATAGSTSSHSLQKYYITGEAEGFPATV

Regarding `O=C(O)c1cc(Cl)ccc1Cl`, the Potency entry (in assay [1]; in [2]; in assay [3]; in assay [4]; in assay [5]; with Aromatase (Homo sapiens)) was “inactive” in each case.
Take `Clc1ccc(Cl)c(Cl)c1`: the Potency entry (in assay [1]; in assay [2]; in assay [4]; in assay [5]; with Aromatase (Homo sapiens)) was “inactive” throughout. Moreover, in assay [3], the Potency entry was “inactive and 30.6 µM (active)”.
Take `O=C1NC(=O)C(=O)C(=O)N1`: the Potency result in assay [1], in assay [3], in assay [4], in assay [6], in assay [7] and in assay [8] was “inactive” each time. Further, the Potency result (in assay [5]; with Aromatase (Homo sapiens)) was “inactive” each time.
On to `Cc1nc(N(C)C)nc(OC(=O)N(C)C)c1C`, for which the Potency entry in assay [2], in assay [3], in [9], in assay [4], in assay [6] and in assay [7] was “inactive” in each case. For the same compound, the Potency result (in [8]; in assay [5]; in the assay with Aromatase (Homo sapiens)) was “inactive” in each case.
Consider `O=C(NC(=O)c1cc(F)c(F)cc1Cl)Nc1cc(F)ccc1N1CCC(C(=O)O)CC1`, for which the Potency entry in assay [1], in [4], in assay [6], in assay [7], in [8] and in assay [5] was “inactive” throughout. Besides, the Potency entry with Aromatase (Homo sapiens) was “inactive”.
Turning to `CCOc1cccc(C2(N3CCN(c4ccccc4)CC3)CCC(C)CC2)c1` (centres undefined), the Potency entry in [2], in [3], in assay [9], in assay [6], in assay [7] and in assay [5] was “inactive” throughout. Besides, the Potency result in the assay with Aromatase (Homo sapiens) was “inactive”.
With `CCCCCCCCCCCCN=C(N)N`, the activity change, negative = cytotoxic in [1] was -13.9% [at 3.79 µM] (inactive). For the same compound, in [3], the activation is -1.59% [at 3.63 µM] (inactive). In addition, the activity change, negative = inhibition in assay [8] is -30.4% [at 3.79 µM] (inactive). In assay [5], the activity change, negative = cytotoxicity was -12.7% [at 3.79 µM] (inactive). In the assay with Aromatase (Homo sapiens), the activity, negative = inhibition is -1.41% [at 3.79 µM] (inactive).
Turning to `CC(C)[C@@H](C(=O)O[C@@H](C#N)c1cccc(Oc2ccccc2)c1)c1ccc(Cl)cc1`, the Potency entry (in assay [1]; in assay [3]; in [5]; in the assay with Aromatase (Homo sapiens)) was “inactive” throughout.
As for `CN1CC[C@]23c4c5ccc(O)c4O[C@H]2[C@@H](O)C=C[C@H]3[C@H]1C5`, the Potency result (in assay [1]; in assay [3]; in [4]; in [8]; in assay [5]; with Aromatase (Homo sapiens)) was “inactive” each time.
In the case of `CC(Oc1cccc(Cl)c1)C(=O)O` (centres undefined), the Potency result (in assay [2]; in assay [3]; in [4]; in assay [5]; with Aromatase (Homo sapiens)) was “inactive” throughout.
For `CCCCCCCCCCCCCCCl`, the Potency result in assay [2], in [3], in [4], in assay [6], in [7] and in assay [8] was “inactive” throughout. Moreover, the Potency entry (in assay [5]; with Aromatase (Homo sapiens)) was “inactive” throughout.
Consider `CCC(C)(C)O`, for which the Potency entry in assay [2], in assay [3], in [9], in assay [4], in [6] and in assay [7] was “inactive” each time. The Potency entry (in [8]; in [5]; in the assay with Aromatase (Homo sapiens)) was “inactive” throughout.
For the compound `CC(Cl)C(=O)O` (centres undefined), the Potency entry (in assay [2]; in [3]; in assay [4]; in [5]; in the assay with Aromatase (Homo sapiens)) was “inactive” throughout.
`NC(=S)c1c(Cl)cccc1Cl`: the Potency entry in assay [1], in assay [4], in assay [6], in assay [7], in [8] and in assay [5] was “inactive” in each case. Besides, the Potency result with Aromatase (Homo sapiens) was “inactive”.
Regarding `CCOP(=O)(SC(C)CC)N1CCSC1=O` (centres undefined), the Potency result (in [1]; in [4]; in [5]; in the assay with Aromatase (Homo sapiens)) was “inactive” throughout.
Regarding `CN1C(=O)CN=C(c2ccccc2)c2cc([N+](=O)[O-])ccc21`, the Potency entry (in [3]; in [9]; in assay [4]; in assay [6]; in [5]; with Aromatase (Homo sapiens)) was “inactive” throughout.
Turning to `CCOC(=O)c1cncn1C(C)c1ccccc1` (centres undefined), the Potency result in assay [2], in assay [3], in assay [4], in [6], in assay [7] and in assay [8] was “inactive” each time. The Potency entry (in assay [5]; with Aromatase (Homo sapiens)) was “inactive” throughout.
For `O=S(=O)(c1ccccc1)c1ccccc1`, the Potency entry (in assay [2]; in assay [3]; in [4]; in [5]; in the assay with Aromatase (Homo sapiens)) was “inactive” in each case.
As for `N#CC(C#N)=Cc1ccc(O)c(O)c1`, the Potency in assay [2] is 26.6 µM (active). The Potency result in [3], in assay [9], in assay [4], in assay [7], in assay [8] and in assay [5] was “inactive” throughout. Further, the Potency entry with Aromatase (Homo sapiens) is “inactive”.
In the case of `COc1ccc(C(=O)c2c(C)n(CCN3CCOCC3)c3ccccc23)cc1`, the Potency entry (in assay [1]; in assay [3]; in assay [4]; with Aromatase (Homo sapiens)) was “inactive” throughout.
For `Cc1ncc(C[n+]2csc(CCO)c2C)c(N)n1`, the Potency entry (in [1]; in assay [3]; in assay [4]; in [5]; with Aromatase (Homo sapiens)) was “inactive” throughout.
Consider `COC(=O)Cc1ccccc1`, for which the Potency result in [1], in assay [9], in [4], in assay [6], in assay [7] and in assay [8] was “inactive” in each case. The Potency result (in assay [5]; with Aromatase (Homo sapiens)) was “inactive” throughout.
With `C=CC(C)(CCC=C(C)C)OC(=O)c1ccccc1N` (centres undefined), the Potency entry (in assay [2]; in assay [3]; in assay [4]; in [5]; with Aromatase (Homo sapiens)) was “inactive” in each case.
`O=C(O)C(F)(F)C(F)(F)C(F)(F)C(F)(F)C(F)(F)C(F)(F)C(F)(F)C(F)(F)F`: the Potency entry in assay [3], in assay [4], in assay [6], in assay [7], in assay [8] and in [5] was “inactive” each time. Also, the Potency result in the assay with Aromatase (Homo sapiens) was “inactive”. The Potency in [9] was 27.5 µM [inconclusive] (active).
Turning to `C[N+]1(CCF)[C@@H]2CC[C@H]1CC(OC(=O)C(O)(c1ccccc1)c1ccccc1)C2` (some centres undefined), the Potency entry (in assay [2]; in [3]; in [8]; in [5]; in the assay with Aromatase (Homo sapiens)) was “inactive” throughout. Moreover, the Potency in [7] is 15 µM (active).
